# According to PMC7862700, “An all-to-all approach to the identification of sequence-specific readers for epigenetic DNA modifications on cytosine”:
# How the values were obtained:
# Assay in all cases: DAPPL (digital affinity profiling via proximity ligation, sequencing); 10 mM Tris-HCl pH 7.5, 50 mM NaCl, 1 mM DTT, 4% glycerol, room temperature, 30 min; GST-TFs on glutathione beads, 16-mer random dsDNA library, 0.1% formaldehyde crosslink after washing; high values mean tight binding
# [1] = target: T1, FLI1 (Homo sapiens, UniProt Q01543 1-452); conditions: protein: recombinant; tags: N-terminal GST; dsDNA, one strand shown
# T1 sequence: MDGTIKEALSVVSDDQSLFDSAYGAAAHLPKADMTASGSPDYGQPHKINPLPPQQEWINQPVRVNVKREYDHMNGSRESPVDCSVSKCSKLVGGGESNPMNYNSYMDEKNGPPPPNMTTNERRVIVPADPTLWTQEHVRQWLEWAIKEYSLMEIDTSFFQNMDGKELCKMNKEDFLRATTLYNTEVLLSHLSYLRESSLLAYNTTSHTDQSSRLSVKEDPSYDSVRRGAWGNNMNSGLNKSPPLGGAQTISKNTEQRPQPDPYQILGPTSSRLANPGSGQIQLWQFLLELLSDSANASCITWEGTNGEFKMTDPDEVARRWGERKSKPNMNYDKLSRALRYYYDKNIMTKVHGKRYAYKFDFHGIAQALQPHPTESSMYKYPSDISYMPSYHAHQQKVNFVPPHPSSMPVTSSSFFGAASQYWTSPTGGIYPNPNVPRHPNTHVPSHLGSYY
# Summary of the method: (§1)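 Human transcription factors were made in yeast as GST fusions, captured on glutathione beads and barcoded with DNA. With a tag-only sample included, the pool was incubated with 200 nmole of a random double-stranded 16-mer DNA library in Tris/NaCl/DTT/glycerol buffer at room temperature for 30 min, then crosslinked with 0.1% formaldehyde after washing, ligated by proximity, amplified and sequenced. For binding signal, each hexamer's read frequency for a factor is divided by its frequency for the tag-only sample.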
# [2] = target: T2, ELK1 (Homo sapiens, UniProt P19419 1-428); conditions: protein: recombinant; tags: N-terminal GST; dsDNA, one strand shown
# T2 sequence: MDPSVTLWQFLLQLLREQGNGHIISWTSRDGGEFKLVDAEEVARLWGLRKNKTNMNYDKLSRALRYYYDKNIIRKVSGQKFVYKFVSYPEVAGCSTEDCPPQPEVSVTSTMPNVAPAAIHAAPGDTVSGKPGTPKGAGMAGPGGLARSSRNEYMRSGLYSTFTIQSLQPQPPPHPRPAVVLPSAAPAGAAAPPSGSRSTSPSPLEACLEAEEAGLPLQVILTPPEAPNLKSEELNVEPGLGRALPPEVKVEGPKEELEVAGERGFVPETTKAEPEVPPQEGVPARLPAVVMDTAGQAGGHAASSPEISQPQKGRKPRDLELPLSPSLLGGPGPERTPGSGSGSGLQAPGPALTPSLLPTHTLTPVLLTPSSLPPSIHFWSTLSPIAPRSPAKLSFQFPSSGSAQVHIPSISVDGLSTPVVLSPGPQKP
# Summary of the method: as §1
# [3] = target: T3, ELK3 (Homo sapiens, UniProt P41970 1-407); conditions: protein: recombinant; tags: N-terminal GST; dsDNA, one strand shown
# T3 sequence: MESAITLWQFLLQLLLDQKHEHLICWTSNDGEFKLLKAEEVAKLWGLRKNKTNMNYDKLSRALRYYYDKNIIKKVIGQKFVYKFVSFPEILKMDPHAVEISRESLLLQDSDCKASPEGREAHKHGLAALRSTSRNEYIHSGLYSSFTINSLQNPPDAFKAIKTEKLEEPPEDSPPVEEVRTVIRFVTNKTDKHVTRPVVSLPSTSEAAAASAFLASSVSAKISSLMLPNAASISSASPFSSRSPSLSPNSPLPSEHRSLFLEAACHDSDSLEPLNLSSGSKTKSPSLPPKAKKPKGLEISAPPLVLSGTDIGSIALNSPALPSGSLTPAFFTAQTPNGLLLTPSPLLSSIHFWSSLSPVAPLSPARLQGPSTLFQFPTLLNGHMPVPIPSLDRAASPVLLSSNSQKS
# Summary of the method: as §1
# [4] = target: HSF1 (Homo sapiens, UniProt Q00613 1-529); conditions: protein: recombinant; tags: N-terminal GST; chain copies: 3; dsDNA, one strand shown
# Summary of the method: as §1
# [5] = target: T4, ETV2 (Homo sapiens, UniProt O00321 1-342); conditions: protein: recombinant; tags: N-terminal GST; dsDNA, one strand shown
# T4 sequence: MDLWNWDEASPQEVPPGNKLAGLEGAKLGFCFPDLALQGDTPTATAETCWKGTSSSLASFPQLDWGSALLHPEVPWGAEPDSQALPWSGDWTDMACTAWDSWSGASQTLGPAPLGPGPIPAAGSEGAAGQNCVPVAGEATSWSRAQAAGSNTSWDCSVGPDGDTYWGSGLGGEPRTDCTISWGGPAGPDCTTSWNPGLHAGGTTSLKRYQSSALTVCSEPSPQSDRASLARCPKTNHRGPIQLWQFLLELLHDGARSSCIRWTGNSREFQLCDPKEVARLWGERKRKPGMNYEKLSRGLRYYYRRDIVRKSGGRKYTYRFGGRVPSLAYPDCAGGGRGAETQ
# Summary of the method: as §1
# [6] = target: T5, ELF3 (Homo sapiens, UniProt P78545 1-371); conditions: protein: recombinant; tags: N-terminal GST; dsDNA, one strand shown
# T5 sequence: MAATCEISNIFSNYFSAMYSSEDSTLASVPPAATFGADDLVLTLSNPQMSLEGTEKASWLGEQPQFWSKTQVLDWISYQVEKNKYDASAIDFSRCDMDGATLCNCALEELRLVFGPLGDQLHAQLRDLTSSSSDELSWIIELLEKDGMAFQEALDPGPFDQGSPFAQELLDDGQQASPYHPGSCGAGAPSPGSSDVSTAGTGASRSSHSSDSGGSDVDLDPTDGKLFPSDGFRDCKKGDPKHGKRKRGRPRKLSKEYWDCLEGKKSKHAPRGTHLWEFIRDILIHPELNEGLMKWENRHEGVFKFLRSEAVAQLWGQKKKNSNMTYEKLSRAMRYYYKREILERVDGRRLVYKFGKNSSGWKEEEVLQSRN
# Summary of the method: as §1
# [7] = target: T6, ETV3L (Homo sapiens, UniProt Q6ZN32 1-361); conditions: protein: recombinant; tags: N-terminal GST; dsDNA, one strand shown
# T6 sequence: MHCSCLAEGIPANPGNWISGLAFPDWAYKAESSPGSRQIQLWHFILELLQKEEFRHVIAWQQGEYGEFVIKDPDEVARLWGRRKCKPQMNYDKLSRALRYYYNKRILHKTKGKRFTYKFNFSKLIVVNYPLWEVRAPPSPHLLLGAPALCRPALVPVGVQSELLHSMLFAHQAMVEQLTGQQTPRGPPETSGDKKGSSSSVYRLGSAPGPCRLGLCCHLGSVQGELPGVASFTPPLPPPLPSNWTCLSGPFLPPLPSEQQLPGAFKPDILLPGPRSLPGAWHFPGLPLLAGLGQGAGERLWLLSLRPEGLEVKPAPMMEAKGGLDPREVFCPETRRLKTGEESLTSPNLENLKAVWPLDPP
# Summary of the method: as §1
# Chain of HSF1 (Q00613 whole entry): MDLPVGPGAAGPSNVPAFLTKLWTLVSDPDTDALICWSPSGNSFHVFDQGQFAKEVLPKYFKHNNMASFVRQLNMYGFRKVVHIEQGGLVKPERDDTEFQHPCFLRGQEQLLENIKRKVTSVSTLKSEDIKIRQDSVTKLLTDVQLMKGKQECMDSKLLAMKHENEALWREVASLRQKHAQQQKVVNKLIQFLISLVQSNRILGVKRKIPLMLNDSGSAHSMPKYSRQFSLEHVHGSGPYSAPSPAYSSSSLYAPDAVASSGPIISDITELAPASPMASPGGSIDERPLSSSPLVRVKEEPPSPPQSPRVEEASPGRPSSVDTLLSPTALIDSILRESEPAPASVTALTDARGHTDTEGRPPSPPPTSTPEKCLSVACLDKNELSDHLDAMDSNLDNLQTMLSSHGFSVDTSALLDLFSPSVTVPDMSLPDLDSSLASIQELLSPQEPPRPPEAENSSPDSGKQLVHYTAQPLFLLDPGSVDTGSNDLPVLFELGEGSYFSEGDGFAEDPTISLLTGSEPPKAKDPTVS
sequence,measurement,setting,value
CGCTAA,binding signal,[1],"1.01 fold enrichment (6-mer frequency, TF over GST control)"
same,binding signal,[2],"1.05 fold enrichment (6-mer frequency, TF over GST control)"
same,binding signal,[3],"1 fold enrichment (6-mer frequency, TF over GST control)"
same,binding signal,[4],"1.09 fold enrichment (6-mer frequency, TF over GST control)"
same,binding signal,[5],"1.09 fold enrichment (6-mer frequency, TF over GST control)"
same,binding signal,[6],"1 fold enrichment (6-mer frequency, TF over GST control)"
same,binding signal,[7],"1 fold enrichment (6-mer frequency, TF over GST control)"
